# Results as given in the supplement of paper PMC9262897, “Low-cost anti-mycobacterial drug discovery using engineered E. coli” (Nature Communications, 2022).
# Structures can show the parent of a compound that is named as a salt. ± gives the standard deviation of the averaged measurements.
# How the values were obtained:
# Test in all cases: growth (OD600 after 10 h); higher = more growth (less inhibition)
# [1] = tested on: E. coli TESEC Alr+ wild-type control; settings: compound 0.1 mM; raw OD600 reference: median of DMSO wells 0.241, cell-free background 0.041
# Method: (§1)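 TESEC Mtb Alr E. coli, or the Alr+ wild-type control, in 384-well plates with Prestwick library compounds at 0.1 mM and 1% DMSO, across arabinose induction levels of 1E3 to 1E7 nM. Growth is read as OD600 after 10 h at 37 °C in triplicate biological replicates.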
# E. coli TESEC Mtb Alr [2] = settings: compound 0.1 mM
# Method: as §1
# E. coli TESEC Mtb Asd = settings: compound 0.1 mM
# Method: (§2)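 TESEC E. coli strains in which the native enzyme is deleted and replaced by arabinose-inducible Mtb Asd, DapB, CysH or TrpD, each grown in its selective medium. Strains were screened against the Prestwick library at 0.1 mM and 1% DMSO in 384-well format at low and high arabinose induction. Growth is read as OD600 after 10 h in triplicate.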
# E. coli TESEC Mtb DapB = settings: compound 0.1 mM
# Method: as §2
# [3] = tested on: E. coli TESEC Alr+ wild-type control; settings: compound 0.1 mM; raw OD600 reference: median of DMSO wells 0.49, cell-free background 0.052
# Method: (§3)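 TESEC Mtb Alr E. coli (ΔaraC ΔtolC ΔentC Δalr ΔdadX, arabinose-inducible Mtb Alr) or the Alr+ wild-type control strain, grown in defined M9-fructose medium without D-alanine in 96-well plates with Prestwick library compounds at 0.1 mM and 1% DMSO. Low Alr induction is 0.1 µM arabinose and high induction is 10 mM arabinose.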
# E. coli TESEC Mtb Alr [4] = settings: compound 0.1 mM; remark: listed apart in the source
# Method: as §3
# [5] = arabinose 1000 nM, raw OD600 reference: median of DMSO wells 0.294, cell-free background 0.041
# [6] = arabinose 10000 nM, raw OD600 reference: median of DMSO wells 0.264, cell-free background 0.041
# [7] = arabinose 100000 nM, raw OD600 reference: median of DMSO wells 0.201, cell-free background 0.041
# [8] = arabinose 1000000 nM, raw OD600 reference: median of DMSO wells 0.193, cell-free background 0.041
# [9] = arabinose 10000000 nM, raw OD600 reference: median of DMSO wells 0.146, cell-free background 0.041
# [10] = arabinose induction (level): High, raw OD600 reference: median of DMSO wells 0.331, cell-free background 0.041
# [11] = arabinose induction (level): Low, raw OD600 reference: median of DMSO wells 0.417, cell-free background 0.041
# [12] = arabinose induction (level): High, raw OD600 reference: median of DMSO wells […], cell-free background 0.041
# [13] = arabinose induction (level): Low, raw OD600 reference: median of DMSO wells 0.227, cell-free background 0.041
# [14] = arabinose 100 nM, raw OD600 reference: median of DMSO wells 0.413, cell-free background 0.052
# [15] = arabinose 10000000 nM, raw OD600 reference: median of DMSO wells […], cell-free background 0.052
Compound,growth [1],growth (E. coli TESEC Mtb Alr [2]; [5]),growth (E. coli TESEC Mtb Alr [2]; [6]),growth (E. coli TESEC Mtb Alr [2]; [7]),growth (E. coli TESEC Mtb Alr [2]; [8]),growth (E. coli TESEC Mtb Alr [2]; [9]),growth (E. coli TESEC Mtb Asd; [10]),growth (E. coli TESEC Mtb Asd; [11]),growth (E. coli TESEC Mtb DapB; [12]),growth (E. coli TESEC Mtb DapB; [13]),growth [3],growth (E. coli TESEC Mtb Alr [4]; [14]),growth (E. coli TESEC Mtb Alr [4]; [15])
C[C@]12CC[C@@H]3c4ccc(O)cc4C[C@@H](CCCCCCCCC[S+]([O-])CCCC(F)(F)C(F)(F)F)[C@H]3[C@@H]1CC[C@@H]2O (stereo not given in full) [Fulvestrant],0.265 ± 0.015,0.296 ± 0.016,0.27 ± 0.009,0.195 ± 0.017,0.179 ± 0.012,0.137 ± 0.005,0.379 ± 0.022,0.415 ± 0.041,0.212 ± 0.0092,0.258 ± 0.091,0.439 ± 0.024,0.413 ± 0.03,0.355 ± 0.028
COc1ccc([C@@H]2CC(=O)c3c(O)cc(O[C@@H]4O[C@H](CO[C@@H]5O[C@@H](C)[C@H](O)[C@@H](O)[C@H]5O)[C@@H](O)[C@H](O)[C@H]4O)cc3O2)cc1O [Hesperidin],0.223 ± 0.0074,0.289 ± 0.016,0.251 ± 0.0089,0.205 ± 0.0089,0.177 ± 0.0064,0.145 ± 0.0031,0.22 ± 0.035,0.284 ± 0.06,0.188 ± 0.011,0.251 ± 0.034,0.521 ± 0.053,0.407 ± 0.0099,0.388 ± 0.028
CN1CCN(C(c2ccccc2)c2ccc(Cl)cc2)CC1 (stereo not given) [Chlorcyclizine hydrochloride],0.179 ± 0.0072,0.215 ± 0.021,0.174 ± 0.021,0.178 ± 0.0045,0.07137 ± 0.00015,0.1236 ± 0.00055,0.149 ± 0.0065,0.221 ± 0.0041,0.205 ± 0.014,0.261 ± 0.032,0.4416 ± 0.0038,0.4163 ± 0.0041,0.222 ± 0.033
CCN1CCN(C(=O)N[C@@H](C(=O)N[C@@H]2C(=O)N3C(C(=O)O)=C(CSc4nnnn4C)CS[C@H]23)c2ccc(O)cc2)C(=O)C1=O [Cefoperazone dihydrate],0.2999 ± 0.0024,0.321 ± 0.0082,0.221 ± 0.0032,0.3 ± 0.0043,0.182 ± 0.0037,0.1843 ± 0.0004,0.413 ± 0.016,0.417 ± 0.087,0.201 ± 0.0085,0.239 ± 0.042,0.512 ± 0.039,0.221 ± 0.078,0.341 ± 0.025
CC(=O)OCC1=C(C(=O)O)N2C(=O)[C@@H](NC(=O)Cc3cccs3)[C@H]2SC1 [Cephalothin sodium salt],0.305 ± 0.0066,0.334 ± 0.017,0.209 ± 0.0072,0.283 ± 0.03,0.172 ± 0.0079,0.174 ± 0.0022,0.421 ± 0.021,0.421 ± 0.058,0.206 ± 0.013,0.258 ± 0.0063,0.447 ± 0.04,0.332 ± 0.027,0.35 ± 0.015
CC(=O)NCCCS(=O)(=O)O [Acamprosate calcium],0.233 ± 0.004,0.2868 ± 0.0017,0.242 ± 0.0043,0.202 ± 0.026,0.1706 ± 0.0011,0.142 ± 0.0039,0.259 ± 0.079,0.309 ± 0.033,0.212 ± 0.031,0.229 ± 0.028,0.472 ± 0.035,0.409 ± 0.01,0.35 ± 0.025
CS(=O)(=O)c1ccc([C@@H](O)[C@@H](CO)NC(=O)C(Cl)Cl)cc1 [Thiamphenicol],0.0517 ± 0.0013,0.0511 ± 0.0029,0.0394 ± 0.00036,0.0517 ± 0.0013,0.0395 ± 0.0001,0.055 ± 0.0011,0.0715 ± 0.0096,0.0618 ± 0.0034,0.0792 ± 0.0018,0.0622 ± 0.0072,0.206 ± 0.015,0.301 ± 0.012,0.086 ± 0.0081
Clc1ccc2nsnc2c1NC1=NCCN1 [Tizanidine HCl],0.245 ± 0.011,0.287 ± 0.017,0.262 ± 0.00087,0.193 ± 0.028,0.185 ± 0.0059,0.142 ± 0.0064,0.248 ± 0.011,0.383 ± 0.057,0.216 ± 0.032,0.222 ± 0.022,0.623 ± 0.019,0.401 ± 0.0081,0.325 ± 0.015
"O=C1C(O)=C(O)C(=O)C(O)=C1O [Tetrahydroxy-1,4-quinone hydrate]",0.231 ± 0.0052,0.29 ± 0.02,0.275 ± 0.0064,0.19 ± 0.018,0.1568 ± 0.0015,0.142 ± 0.0053,0.349 ± 0.089,0.427 ± 0.082,0.206 ± 0.021,0.226 ± 0.0024,0.5 ± 0.021,0.399 ± 0.012,0.333 ± 0.0084
NNc1nncc2ccccc12 [Hydralazine hydrochloride],0.142 ± 0.0062,0.262 ± 0.022,0.256 ± 0.0092,0.174 ± 0.013,0.12 ± 0.0069,0.13 ± 0.0019,0.206 ± 0.017,0.25 ± 0.021,0.19 ± 0.0027,0.229 ± 0.033,0.448 ± 0.049,0.404 ± 0.0077,0.304 ± 0.018
Nc1ccc(S(=O)(=O)Nc2ccc(Cl)nn2)cc1 [Sulfachloropyridazine],0.241 ± 0.0064,0.285 ± 0.029,0.174 ± 0.0032,0.231 ± 0.022,0.0969 ± 0.0044,0.165 ± 0.0072,0.392 ± 0.14,0.412 ± 0.042,0.193 ± 0.013,0.236 ± 0.03,0.425 ± 0.022,0.421 ± 0.005,0.28 ± 0.029
Nc1ccc(S(=O)(=O)Nc2ncccn2)cc1 [Sulfadiazine],0.257 ± 0.0066,0.288 ± 0.017,0.241 ± 0.0079,0.199 ± 0.036,0.1549 ± 0.0004,0.146 ± 0.0024,0.374 ± 0.043,0.414 ± 0.0071,0.184 ± 0.015,0.187 ± 0.023,0.464 ± 0.054,0.411 ± 0.011,0.312 ± 0.066
CC(=O)[C@H]1CC[C@H]2[C@@H]3C=CC4=CC(=O)CC[C@@]4(C)[C@@H]3CC[C@]12C [Dydrogesterone],0.103 ± 0.005,0.154 ± 0.041,0.207 ± 0.0034,0.085 ± 0.0042,0.0856 ± 0.0016,0.0751 ± 0.0014,0.225 ± 0.038,0.402 ± 0.068,0.176 ± 0.0054,0.189 ± 0.0083,0.318 ± 0.0089,0.371 ± 0.021,0.101 ± 0.022
C[C@@H]1C[C@H]2[C@@H]3C[C@H](F)C4=CC(=O)C=C[C@]4(C)[C@@]3(F)[C@@H](O)C[C@]2(C)[C@@]1(O)C(=O)COC(=O)C(C)(C)C [Flumethasone pivalate],0.207 ± 0.028,0.271 ± 0.028,0.267 ± 0.017,0.209 ± 0.016,0.182 ± 0.022,0.145 ± 0.012,0.256 ± 0.022,0.319 ± 0.066,0.2 ± 0.0088,0.239 ± 0.023,0.521 ± 0.057,0.43 ± 0.025,0.373 ± 0.025
COC(=O)Nc1nc2cc(C(=O)c3ccccc3)ccc2[nH]1 [Mebendazole],0.202 ± 0.005,0.245 ± 0.021,0.269 ± 0.0042,0.189 ± 0.011,0.168 ± 0.0043,0.159 ± 0.0019,0.306 ± 0.021,0.398 ± 0.078,0.206 ± 0.017,0.273 ± 0.053,0.588 ± 0.031,0.413 ± 0.0078,0.342 ± 0.017
